Experiment [1] can be described thus: qHTS Assay for Identifying Gametocytocidal Compounds (AID 743244).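 Also: % is scaled to controls: 0 for no effect and ±100 for the full control effect; actives lower the fluorescent signal which means gametocytes are killed.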 Particulars: P. falciparum 3D7 stage III-V gametocytes, alamarBlue, 72 h; max response: stronger effect = lower value. Summed up: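 3D7 gametocytes, stages III–V, 20,000/well; cpd 72 h, 37 °C/5% CO2; + alamarBlue 24 h; fluor. Ex 525/Em 598.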
On the technique in general: Quantitative high-throughput screening tests each substance at several concentrations.

Experiment [2] in a line: qHTS assay for measurement of the activity of small molecule inhibitors on Zika virus induced Caspase-3 activity in human iPSC derived neural progenitor cells (hNPCs) (AID 1224857). Also: % of control where 0% means no effect; nearly all actives have a fitted effect of over 65% in size. In outline: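 Cells were plated at 350 per well and grown 16 to 20 hours. Compound pretreatment lasted one hour, after which ZIKV (2 FFU/cell) was added for 6 hours. Percent inhibition was normalized between uninfected and infected controls.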

Experiment [3] in a line: qHTS assay for measurement of the activity of small molecule inhibitors on Zika virus induced Caspase-3 activity in human astrocytoma cells (AID 1224859).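 Also: plate controls were ZIKV-infected untreated cells for no effect and uninfected cells for full effect.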 Summed up: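 Percent inhibition of virus-induced caspase-3/7 signal is calculated against uninfected and ZIKV-infected control cells. Cells are SNB-19, infected at 2 FFU/cell for 6 h after 1 h compound exposure.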
A short description of experiment [4]: P-glycoprotein substrates identified in KB-3-1 adenocarcinoma cell line, qHTS therapeutic library screen (AID 1346986). Also: nearly all actives have a fitted effect of over 60% in size. Summed up:
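Cells seeded 500/well in DMEM/10% FCS; compounds pinned in dose-response; 72 h incubation; CellTiter-Glo added, 5 min, luminescence. KB-8-5-11 run ±tariquidar to test reversal of P-gp resistance.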

Experiment [5] can be described thus: P-glycoprotein substrates identified in KB-8-5-11 adenocarcinoma cell line, qHTS therapeutic library screen (AID 1346987). Also: nearly all actives have a fitted effect of over 65% in size. Also: potency is read from the fitted curve at half-maximal effect. In outline: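 Steps: plate 500 KB-8-5-11 cells/well in DMEM + 10% FCS (colchicine removed); pin compounds in dose-response; incubate 72 h, 37 degree C, 5% CO2; add CellTiter-Glo, 5 min; read luminescence.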
The target of experiment [6] is T1, Hexokinase-4 (Homo sapiens) + Glucokinase regulatory protein (Homo sapiens) (UniProt P35557+Q14397). Briefly: qHTS assay for inhibitors of recombinant human GCK-GKRP interaction: Diaphorase-coupled assay (AID 743205). In outline:
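A kinetic fluorescence read (Ex 525/Em 590 nm, every minute for 30 minutes) tracked resorufin from a G6PDH-diaphorase coupled GCK reaction. It contained 10 nM GST-GCK, 10 nM FLAG-GKRP, 5 mM glucose, 0.4 mM ATP in Hepes pH 7.6. Normalized to with/without-enzyme DMSO controls.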

Experiment [7] concerns the target T1, Hexokinase-4 (Homo sapiens) + Glucokinase regulatory protein (Homo sapiens). Briefly: qHTS assay for inhibitors of recombinant human GCK-GKRP interaction: ADP-Glo assay (AID 743206).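 Also: plate controls were DMSO plus enzyme for no effect and no enzyme for full effect.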 Summed up: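 GST-GCK and FLAG-GKRP (15 nM each in the dispensed mix, with 2 uM S6P) react with 0.4 mM ATP and 5 mM glucose (final) in Hepes pH 7.6 for 60 min at room temperature. ADP is measured by ADP-Glo luminescence.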

Experiment [8] shares this target. Briefly: qHTS assay for inhibitors of recombinant human GCK-GKRP interaction: HTRF assay (AID 743207).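 Also: 0% = DMSO with GCK present and -100% = DMSO wells lacking GCK.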 In outline: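 After 60 min equilibration at room temperature with anti-FLAG XL665 and anti-GST antibodies, FRET ratio (665/615 nm, excitation 320 nm) was read. Proteins: GST-GCK and FLAG-GKRP, each 5 nM, plus 2 uM S6P, pH 7.1 buffer; GCK-free wells define minimum signal.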

A short description of experiment [9]: Natriuretic polypeptide receptor (hNpr1) antagonism - Pilot counterscreen GloSensor control cell line (AID 1347045; calls by dose curve; also: series mostly up to about 38 µM; % is scaled to controls: 0 for no effect and ±100 for the full control effect). In outline:
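Luminescence was read before and 20 min after adding 50 uM SNP, which stimulates soluble guanylyl cyclase. The HEK293 cells expressing the GloSensor cGMP sensor had been preloaded with 2% reagent for 2 h and treated with compound.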
Background: A counterscreen serves to expose hits that act by an unwanted route or on another target.

The nature of experiment [10]: qHTS for Activators of Parkin Expression: LOPAC Validation Assay (FLuc Reporter) (AID 720573;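 also: 0% = DMSO and 100% = positive control compounds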). Summed up:
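FLuc signal from Parkin-promoter coincidence reporter neuronal cells, normalized to DMSO and positive control (100%). Cells (1,500/well) pre-incubated 24 h, then exposed to LOPAC compounds in 7-point dose response for 24 h at 37 C, 5% CO2.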

A short description of experiment [11]: qHTS assay for small molecule antagonists of the retinoid-related orphan receptor gamma (ROR-gamma) signaling pathway - cell viability counter screen (AID 720652; active = well fitted curve in the direction sought with a large enough effect in the repeat runs; an effect the other way counts as inactive or inconclusive;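 also: series mostly up to about 92 µM; compound exposure lasted 16 hr before ATP read; % is scaled to controls: 0 for no effect and ±100 for the full control effect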). Summed up: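 Luminescence from CellTiter-Glo after 30 min at room temperature reported cellular ATP as the cytotoxicity measure. Cells were the CHO reporter line with doxycycline-induced ROR-gamma expression, exposed to compound for 16 hr at 37 C.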

Experiment [12] is described as follows: qHTS assay for small molecule agonists of the antioxidant response element (ARE) signaling pathway measured by Nrf2-dependant transcriptional activity - cell viability counter screen (AID 720653; active = well fitted curve in the direction sought with a large enough effect in the repeat runs; an effect the other way counts as inactive or inconclusive; also: % is scaled to controls: 0 for no effect and ±100 for the full control effect). Particulars: ARE-bla HepG2 viability, CellTiter-Glo ATP luminescence, 16 h; max response: stronger effect = lower value. Summed up:
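Cytotoxicity counter screen: intracellular ATP quantified by CellTiter-Glo luminescence in the same ARE-bla HepG2 plates, after 16 h compound exposure and a 2 h beta-lactamase substrate step.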

Experiment [13] in a line: qHTS assay for cell viability of HEK293 cells (AID 743288). Also: % is scaled to controls: 0 for no effect and ±100 for the full control effect; nearly all actives have a fitted effect of over 50% in size. To be noted: ATP luminescence (CellTiter-Glo), 18 h, stronger effect = lower value. In outline: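 Total intracellular ATP, measured with a luciferase-coupled reagent, indicates the number of viable HEK293 cells. Exposure to test chemicals lasts 18 h at 37 C in 1,536-well format at 2,000 cells/well.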
Experiment [14] can be described thus: qHTS assay for cell viability of the p53RE-bla HCT-116 cell line (AID 743292). Also: % is scaled to controls: 0 for no effect and ±100 for the full control effect; nearly all actives have a fitted effect of over 55% in size. Summed up: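 In this qHTS counter-screen, metabolically competent p53RE-bla HCT-116 cells were counted via their ATP content. Compounds were applied for 16 h at 37 C and luciferase-coupled luminescence was measured.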

Values joined by “and” are separate entries in the source; they are usually repeats but may differ in a detail not shown here. Identical values can stand only once. Unmarked numbers belong to inactive results. Records with an inconclusive call do not appear. Active and inactive are the calls of the source. Unless noted, calls follow the shape of the dose curve; as a rule, active = well fitted curve in the direction sought with a large enough effect; inconclusive = small, poorly fitted or top-dose-only effect, or another doubt; inactive = no such curve, though single readings can be large; an effect the other way counts as inactive or inconclusive.

T1 sequence (P35557 whole entry, looked up): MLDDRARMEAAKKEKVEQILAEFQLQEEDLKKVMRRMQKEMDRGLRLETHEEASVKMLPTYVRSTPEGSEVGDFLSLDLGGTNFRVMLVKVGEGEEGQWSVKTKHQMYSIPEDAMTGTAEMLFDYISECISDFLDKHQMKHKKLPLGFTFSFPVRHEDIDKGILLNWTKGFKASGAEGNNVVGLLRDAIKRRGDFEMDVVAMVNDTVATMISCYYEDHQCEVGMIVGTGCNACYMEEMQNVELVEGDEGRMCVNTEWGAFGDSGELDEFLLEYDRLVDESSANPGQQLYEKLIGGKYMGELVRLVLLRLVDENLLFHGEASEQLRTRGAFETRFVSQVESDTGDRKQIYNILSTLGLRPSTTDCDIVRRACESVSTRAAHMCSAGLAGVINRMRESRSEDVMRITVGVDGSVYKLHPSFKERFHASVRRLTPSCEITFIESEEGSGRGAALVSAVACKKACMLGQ
T1 sequence (Q14397 whole entry, looked up): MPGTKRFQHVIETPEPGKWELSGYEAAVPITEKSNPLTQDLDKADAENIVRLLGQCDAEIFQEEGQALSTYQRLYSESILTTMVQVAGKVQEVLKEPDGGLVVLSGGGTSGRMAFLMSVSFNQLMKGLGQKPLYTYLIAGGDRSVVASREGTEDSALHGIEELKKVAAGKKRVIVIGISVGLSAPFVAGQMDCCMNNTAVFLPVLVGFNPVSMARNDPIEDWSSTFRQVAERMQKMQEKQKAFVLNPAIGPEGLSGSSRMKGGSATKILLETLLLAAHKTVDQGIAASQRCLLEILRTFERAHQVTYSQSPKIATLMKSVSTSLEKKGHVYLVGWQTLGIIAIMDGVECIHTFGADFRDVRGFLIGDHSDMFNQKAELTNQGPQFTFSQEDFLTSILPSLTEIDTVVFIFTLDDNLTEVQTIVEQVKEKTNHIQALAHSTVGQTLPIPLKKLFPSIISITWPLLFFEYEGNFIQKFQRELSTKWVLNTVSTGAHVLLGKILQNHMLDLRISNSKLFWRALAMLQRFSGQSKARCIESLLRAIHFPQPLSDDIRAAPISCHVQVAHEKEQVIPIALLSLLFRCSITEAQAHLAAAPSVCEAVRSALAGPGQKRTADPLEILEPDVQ

Turning to `CCOC(=O)c1ccc(NC(=O)CN2CCCCC2)cc1`, the max response in [1] is 11.1%. For the same molecule, the Potency result in experiment [2] and in experiment [4] was “inactive” throughout. In experiment [3], the molecule was classed as inactive.
Turning to `O=C(Nc1ccc(Cl)cc1)Nc1ccc(Cl)c(C(F)(F)F)c1`, the Potency result in experiment [2] is “inactive”. Moreover, in experiment [3], the result was inactive. In addition, the Potency in experiment [5] was 20.6 µM (active).
In the case of `Oc1ccc(CCNCCCCCCNCCc2ccccc2)cc1O`, the Potency result in experiment [2] and in [5] was “inactive” each time. The result in experiment [3] was inactive.
As for `C[C@H](CN1CCCC1)C(=O)c1ccc(C(F)(F)F)cc1`, the Potency result in experiment [2] and in [5] was “inactive” in each case. Also, the result in [3] was inactive.
For the molecule `CCO[C@H](Cc1ccc(OCCc2ccc(OS(C)(=O)=O)cc2)cc1)C(=O)O`, the Potency entry in experiment [2] and in experiment [5] was “inactive” throughout. In addition, the result in experiment [3] was inactive.
Consider `O=C1NCCN1CCN1CCC(c2cn(-c3ccc(F)cc3)c3ccc(Cl)cc23)CC1`, for which the Potency entry in experiment [2] was “inactive”. For the same molecule, the molecule was classed as inactive in experiment [3]. Also, the Potency in experiment [5] was 18.4 µM (active) and 20.6 µM (active).
With `COc1cc(NS(=O)(=O)c2ccc(N)cc2)nc(C)n1`, in experiment [1], the max response was 34.9%. Moreover, the Potency result in [2], in [4] and in experiment [5] was “inactive” in each case. In addition, in [3], the outcome was inactive.
`COc1cc(C(=O)OC(COCCC(C)C)CN2CCOCC2)cc(OC)c1OC` (stereo not given): the max response in experiment [1] is 4.25%. Also, the Potency entry in experiment [2], in [4] and in experiment [5] was “inactive” throughout. The call in [3] was inactive.
As for `NCC(=O)O`, the Potency result in experiment [2] and in [5] was “inactive” each time. Further, in experiment [3], the molecule was classed as inactive.
On to `CN(C)c1cc2c(Nc3ccc4c(cnn4Cc4ccccc4)c3)ncnc2cn1`, for which the result in [6], in [7], in [8] and in [3] was inactive. The Potency entry in [2], in experiment [4] and in experiment [9] was “inactive” in each case.
Turning to `CN(C)C(=O)CNC(=O)Cc1ccccc1`, the max response in experiment [1] is 15%. In addition, the Potency entry in experiment [2], in [4] and in experiment [5] was “inactive” in each case. Besides, in experiment [3], the call was inactive.
In the case of `Nc1ncnc2n[nH]c(Nc3ccc(F)cc3)c12`, the result in experiment [10], in experiment [6], in [7], in experiment [8] and in [3] was inactive. Besides, the Potency result in experiment [2], in [4], in experiment [5] and in [9] was “inactive” each time.
Consider `O=C(O)Cc1ccccc1Oc1ccc(Cl)cc1Cl`, for which the max response in [1] is 10.5%. For the same molecule, the Potency result in [2], in [4] and in experiment [5] was “inactive” in each case. Further, in experiment [3], the molecule was classed as inactive.
With `O=C(O)c1ccccc1Nc1cc(Cl)ccc1C(=O)O`, the Potency entry in experiment [2] and in experiment [5] was “inactive” in each case. Further, the outcome in [3] was inactive.
For `CC(C(=O)O)c1ccc(/C=C2\CCCCC2=O)cc1` (stereo not given), the max response in experiment [1] is -9.38%. The Potency entry in experiment [2], in experiment [4] and in experiment [5] was “inactive” in each case. The molecule was called inactive in experiment [3].
On to `CC(=O)CC/C=C(\C)CC/C=C(\C)CC/C=C(\C)CCC=C(C)C`, for which the Potency entry in experiment [2] and in [5] was “inactive” in each case. Besides, the outcome in [3] was inactive.
Regarding `CO[C@]1(NC(=O)CSC(F)F)C(=O)N2C(C(=O)O)=C(CSc3nnnn3CCO)CO[C@H]21`, the Potency entry in experiment [2], in experiment [4] and in experiment [5] was “inactive” in each case. The molecule was called inactive in experiment [3].
With `O=C(c1ccccc1)c1ccccc1`, the molecule was called inactive in [11] and in experiment [3]. Further, the max response in [12] was 6.09% and -10.7%; in [1] it was -8.14%; in [13] it was -5.39% and 4.23%. Further, the Potency entry in experiment [14], in [2] and in experiment [5] was “inactive” in each case.
Turning to `CC(C)(C)c1nnc(NS(=O)(=O)c2ccccc2)s1`, the Potency result in experiment [2] and in experiment [5] was “inactive” each time. In [3], the call was inactive.
Take `COc1cc(C=O)ccc1O`: the call in [11] and in experiment [3] was inactive. Further, the max response in experiment [12] is -6.02% and -3.47%; in experiment [13], -1.87% and -5.65%. The Potency result in [14], in experiment [2] and in [5] was “inactive” throughout.
Consider `Oc1ccccc1`, for which the outcome in experiment [11] and in experiment [3] was inactive. For the same molecule, the max response in experiment [12] is -6.78% and -2.25% and 3.75%; in experiment [1] it was 2.14%; in experiment [13] it was -3.62% and -6.12% and 4.72%. Also, the Potency result in [14], in [2] and in experiment [5] was “inactive” throughout.
As to `CC1CC(=O)NN=C1c1ccc(NCC(C)(C)NCC(O)COc2cc(Cl)ccc2C#N)cc1` (stereo not given), the Potency result in experiment [2] and in [5] was “inactive” in each case. Besides, the call in experiment [3] was inactive.
Take `CC(C)C(C)(C)C(C)(C)C(C)(C)S`: the outcome in experiment [11] and in experiment [3] was inactive. Moreover, the max response in experiment [12] is -4.36% and 4.23%; in experiment [1], 40.1%; in experiment [13], 6.58% and -3.43%. Also, the Potency entry in experiment [14], in experiment [2] and in experiment [5] was “inactive” throughout.
On to `CN1[C@@H]2CC[C@H]1CC(NC(=O)n1c(=O)[nH]c3ccccc31)C2` (stereo not given in full), for which the Potency result in experiment [2] and in experiment [5] was “inactive” in each case. The result in [3] was inactive.
`Nc1ccc(O)cc1`: the max response in experiment [12] is -19.2%; in experiment [13], -8.77%. Besides, the Potency result in [14], in [2] and in [5] was “inactive” throughout. For the same molecule, in experiment [3], the molecule was classed as inactive.
On to `O=C(NO)c1ccccc1`, for which the molecule was called inactive in [11] and in experiment [3]. The max response in [12] is -9.7%; in experiment [1] it was 14.9%; in experiment [13] it was -10.3%. For the same molecule, the Potency result in [14], in [2] and in experiment [5] was “inactive” throughout.
Take `CCCCCC[C@@H](CCC)C(=O)O`: in experiment [1], the max response is 16.9%. Also, the Potency result in [2] and in experiment [5] was “inactive” in each case. In addition, the outcome in experiment [3] was inactive.
Consider `Cc1nn(-c2ccccc2)c(C)c1/C=N/N1CCN(Cc2ccccc2)CC1`, for which the outcome in experiment [10], in [6], in [7], in [8] and in experiment [3] was inactive. Also, the max response in experiment [1] was 1.48%. For the same molecule, the Potency entry in experiment [2], in experiment [5] and in [9] was “inactive” each time.

The values above are taken from PubChem BioAssay (NCATS).
